Laboratory results published in PubChem BioAssay AID1159580 (chemical genetic matrix, 2015).
Several values for one entry are separate records, joined by “and”; a condition that tells them apart may be missing. Identical values can stand only once. The whole screen tested about 5,500 compounds, of which about 2,000 (36%) were called active. Inconclusive results (about 18%) are left out. Rule as the data show it: active = normalized growth mostly below about 0.91 (no sharp cut-off); inconclusive = no clear call, values can overlap the other calls; inactive = mostly above about 0.92. This is one part of the list.

Assay: chemical genetic growth profiling, strain panel (AID 1159580);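 also: tested at 20 µM; growth read once vehicle control cultures reached saturation at 30 °C; 1 = growth at the plate median or of vehicle wells; lower values mean less growth of the strain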
Conditions: growth OD

Measured: normalized growth

CN(C)CCC(c1ccc(Br)cc1)c1ccccn1 (centres undefined)
inactive: S. cerevisiae deletion strains, locus YKL009W, strain mrt4, stronger effect = lower value 0.99 | S. cerevisiae deletion strains, locus YKL068W, stronger effect = lower value 1.01 | S. cerevisiae deletion strains, locus YKL085W, strain MDH1 (second series), stronger effect = lower value 1.02 | S. cerevisiae deletion strains, locus YKL085W, strain MDH1, stronger effect = lower value 1.02 | S. cerevisiae deletion strains, locus YKL160W, strain elf1, stronger effect = lower value 0.981 | S. cerevisiae deletion strains, locus YKL190W, strain CNB1, stronger effect = lower value 0.995 | S. cerevisiae deletion strains, locus YKR001C, strain vps1, stronger effect = lower value 0.964 | S. cerevisiae deletion strains, locus YKR026C, strain gcn3, stronger effect = lower value 0.986 | S. cerevisiae deletion strains, locus YLL001W, strain dnm1, stronger effect = lower value 0.998 | S. cerevisiae deletion strains, locus YLL026W, stronger effect = lower value 0.987 | S. cerevisiae deletion strains, locus YLL041C, strain sdh2, stronger effect = lower value 0.981 | S. cerevisiae deletion strains, locus YLR027C, strain aat2, stronger effect = lower value 0.99 | S. cerevisiae deletion strains, locus YLR039C, strain RIC1, stronger effect = lower value 0.999 | S. cerevisiae deletion strains, locus YLR058C, strain SHM2, stronger effect = lower value 0.991 | S. cerevisiae deletion strains, locus YLR102C, strain apc9, stronger effect = lower value 0.992 | S. cerevisiae deletion strains, locus YLR113W, strain HOG1, stronger effect = lower value 1.01 | S. cerevisiae deletion strains, locus YLR221C, strain rsa3, stronger effect = lower value 0.999 | S. cerevisiae deletion strains, locus YLR258W, strain gsy2, stronger effect = lower value 0.969 | S. cerevisiae deletion strains, locus YLR262C, strain YPT6 (second series), stronger effect = lower value 0.999 | S. cerevisiae deletion strains, locus YLR262C, strain YPT6, stronger effect = lower value 1.03 | S. cerevisiae deletion strains, locus YLR268W, strain sec22, stronger effect = lower value 0.956 | S. cerevisiae deletion strains, locus YLR320W, strain mms22, stronger effect = lower value 1.03 | S. cerevisiae deletion strains, locus YLR330W, strain CHS5, stronger effect = lower value 0.992 | S. cerevisiae deletion strains, locus YLR342W, strain FKS1 (second series), stronger effect = lower value 0.985 | S. cerevisiae deletion strains, locus YLR342W, strain FKS1, stronger effect = lower value 0.986 | S. cerevisiae deletion strains, locus YLR357W, strain rsc2, stronger effect = lower value 0.972 | S. cerevisiae deletion strains, locus YLR370C, strain arc18, stronger effect = lower value 0.982 | S. cerevisiae deletion strains, locus YLR371W, strain rom2, stronger effect = lower value 0.989 | S. cerevisiae deletion strains, locus YLR384C, strain iki3, stronger effect = lower value 0.989 | S. cerevisiae deletion strains, locus YLR418C, strain cdc73, stronger effect = lower value 0.95 | S. cerevisiae deletion strains, locus YML016C, strain PPZ1, stronger effect = lower value 0.986 | S. cerevisiae deletion strains, locus YML032C, strain rad52, stronger effect = lower value 0.966 | S. cerevisiae deletion strains, locus YML120C, strain ndi1, stronger effect = lower value 0.981 | S. cerevisiae deletion strains, locus YML124C, strain tub3, stronger effect = lower value 0.987 | S. cerevisiae deletion strains, locus YMR058W, strain fet3, stronger effect = lower value 1.01 | S. cerevisiae deletion strains, locus YMR078C, strain ctf18, stronger effect = lower value 0.974 | S. cerevisiae deletion strains, locus YMR125W, strain sto1, stronger effect = lower value 0.936 | S. cerevisiae deletion strains, locus YMR129W, stronger effect = lower value 0.982 | S. cerevisiae deletion strains, locus YMR205C, strain PFK2, stronger effect = lower value 0.997 | S. cerevisiae deletion strains, locus YMR223W, strain ubp8, stronger effect = lower value 1.01 | S. cerevisiae deletion strains, locus YMR231W, strain pep5, stronger effect = lower value 0.978 | S. cerevisiae deletion strains, locus YMR263W, strain SAP30, stronger effect = lower value 0.976 | S. cerevisiae deletion strains, locus YMR307W, strain GAS1, stronger effect = lower value 1.01 | S. cerevisiae deletion strains, locus YNL067W, strain RPL9B, stronger effect = lower value 0.977 | S. cerevisiae deletion strains, locus YNL071W, strain lat1, stronger effect = lower value 0.98 | S. cerevisiae deletion strains, locus YNL128W, strain TEP1, stronger effect = lower value 0.988 | S. cerevisiae deletion strains, locus YNL153C, strain GIM3, stronger effect = lower value 0.981 | S. cerevisiae deletion strains, locus YNL175C, strain NOP13, stronger effect = lower value 1 | S. cerevisiae deletion strains, locus YNL183C, strain NPR1, stronger effect = lower value 0.942 | S. cerevisiae deletion strains, locus YNL197C, strain WHI3, stronger effect = lower value 1.01 | S. cerevisiae deletion strains, locus YNL209W, strain ssb2, stronger effect = lower value 0.993 | S. cerevisiae deletion strains, locus YNL224C, strain SQS1, stronger effect = lower value 1 | S. cerevisiae deletion strains, locus YNL233W, strain BNI4, stronger effect = lower value 0.988 | S. cerevisiae deletion strains, locus YNL248C, strain rpa49, stronger effect = lower value 0.952 | S. cerevisiae deletion strains, locus YNL250W, strain rad50, stronger effect = lower value 0.978 | S. cerevisiae deletion strains, locus YNL271C, strain bni1, stronger effect = lower value 0.984 | S. cerevisiae deletion strains, locus YNL298W, strain CLA4, stronger effect = lower value 0.985 | S. cerevisiae deletion strains, locus YNL307C, strain MCK1, stronger effect = lower value 0.989 | S. cerevisiae deletion strains, locus YNL322C, strain KRE1 (second series), stronger effect = lower value 0.971 | S. cerevisiae deletion strains, locus YNL322C, strain KRE1, stronger effect = lower value 0.991 and 1.02 | S. cerevisiae deletion strains, locus YNR049C, strain mso1, stronger effect = lower value 0.968 | S. cerevisiae deletion strains, locus YNR052C, strain pop2, stronger effect = lower value 0.989 | S. cerevisiae deletion strains, locus YOL006C, strain TOP1, stronger effect = lower value 0.973 | S. cerevisiae deletion strains, locus YOL012C, strain htz1 0.603 | S. cerevisiae deletion strains, locus YOL147C, strain pex11, stronger effect = lower value 0.983 | S. cerevisiae deletion strains, locus YOR001W, strain rrp6, stronger effect = lower value 0.986 | S. cerevisiae deletion strains, locus YOR061W, strain CKA2, stronger effect = lower value 0.99 | S. cerevisiae deletion strains, locus YOR069W, strain VPS5, stronger effect = lower value 0.992 | S. cerevisiae deletion strains, locus YOR070C, strain gyp1, stronger effect = lower value 0.99 | S. cerevisiae deletion strains, locus YOR080W, strain dia2, stronger effect = lower value 0.975 | S. cerevisiae deletion strains, locus YOR083W, strain WHI5 (second series), stronger effect = lower value 1.01 | S. cerevisiae deletion strains, locus YOR083W, strain WHI5, stronger effect = lower value 0.928 | S. cerevisiae deletion strains, locus YOR106W, strain vam3, stronger effect = lower value 0.966 | S. cerevisiae deletion strains, locus YOR136W, strain idh2, stronger effect = lower value 1 | S. cerevisiae deletion strains, locus YOR144C, strain elg1, stronger effect = lower value 0.99 | S. cerevisiae deletion strains, locus YOR184W, strain ser1, stronger effect = lower value 0.98 | S. cerevisiae deletion strains, locus YOR231W, strain MKK1, stronger effect = lower value 0.986 | S. cerevisiae deletion strains, locus YOR265W, strain rbl2, stronger effect = lower value 0.99 | S. cerevisiae deletion strains, locus YOR270C, strain vph1, stronger effect = lower value 0.981 | S. cerevisiae deletion strains, locus YOR290C, strain snf2, stronger effect = lower value 0.97 | S. cerevisiae deletion strains, locus YOR316C, strain cot1, stronger effect = lower value 0.987 | S. cerevisiae deletion strains, locus YPL051W, strain arl3, stronger effect = lower value 0.991 | S. cerevisiae deletion strains, locus YPL055C, strain LGE1, stronger effect = lower value 1 and 1.01 | S. cerevisiae deletion strains, locus YPL078C, strain atp4, stronger effect = lower value 0.985 | S. cerevisiae deletion strains, locus YPL106C, strain sse1, stronger effect = lower value 0.936 | S. cerevisiae deletion strains, locus YPL240C, strain hsp82, stronger effect = lower value 0.991 | S. cerevisiae deletion strains, locus YPL241C, strain CIN2, stronger effect = lower value 0.992 and 1.01 | S. cerevisiae deletion strains, locus YPL256C, strain CLN2, stronger effect = lower value 0.96 | S. cerevisiae deletion strains, locus YPR119W, strain clb2, stronger effect = lower value 0.998 | S. cerevisiae deletion strains, locus YPR141C, strain kar3, stronger effect = lower value 0.979 | S. cerevisiae deletion strains, locus YPR163C, strain tif3, stronger effect = lower value 0.987 | S. cerevisiae deletion strains, locus YPR167C, strain met16, stronger effect = lower value 0.987 | S. cerevisiae deletion strains, strain wtn01, stronger effect = lower value 0.95 | S. cerevisiae strains, strain wild type, stronger effect = lower value 0.987
